Assay outcomes (PubChem BioAssay)
The list is not random: actives were taken first. Their share in the collection is about 2.3%.
697 NFkB inh – lowers PMA/ionomycin-induced NF-kB signal in 697 B cells; 697 B-cell NF-kB luciferase reporter, 16 h; inhibition, % at 4 µM; actives 0.33% (n = 330,000); AID 435022; in the data active = inhibition above about 35%
H9c2 TAG inh – triacylglycerol accumulation inhibition. H9c2 cells, Nile Red lipid (TAG) fluorescence; cells loaded with 200 µM oleic acid. inhibition, % at 12.5 µM. actives 0.66% (n = 230,000). AID 651582;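 active = pattern-corrected inhibition of lipid staining of at least 50% with the nuclear-stain viability signal not falling by more than 50%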;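 note: 0% = DMSO wells and 100% = triacsin C control wells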
Jurkat NFkB inh – inhibitors of the PMA/ionomycin-induced NF-kB reporter in Jurkat cells; PMA/ionomycin-induced NF-kB luciferase reporter, luminescence; inhibition, % at 4 µM; actives 0.53% (n = 330,000); AID 435003; in the data active = inhibition above about 50%
Gli-Sufu antag – blocks Gli-Sufu signaling in a luciferase reporter; Sufu-KO-LIGHT fibroblasts, Gli luciferase reporter luminescence; inhibition, % at 5 µM; actives 0.74% (n = 340,000); AID 588413;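 active = inhibition above about 55%, limit read from the data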;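 note: 0% = DMSO-treated cells and 100% = wells with medium but no cells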
aSyn 5UTR inh – MLPCN primary screen, SNCA 5' untranslated region | AID 1813 | actives 0.82% (n = 300,000) | alpha-synuclein 5'UTR reporter, inhibitor activity | inhibition, % (tested at 7.5 µM); in the data active = inhibition above about 60%;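 note: H4 neuroglioblastoma cells stably carrying SNCA 5'UTR luciferase fusion; 0% = DMSO wells and 100% = positive control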
Shn3 3UTR inh – reduces Shn3 3'UTR luciferase signal in osteoblasts. Clone20 osteoblast Shn3 3'UTR firefly luciferase, 24 h. inhibition, % at 12.5 µM. actives 0.52% (n = 360,000). AID 588674;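 active = mean inhibition of at least 75% with every replicate also reaching 75%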;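 note: 0% = median of neutral control wells and 100% = pilot-screen positive control compound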
Jurkat NFkB conf – inhibitors of the PMA/ionomycin-induced NF-kB reporter in Jurkat cells, retest; shares compounds with Jurkat NFkB inh; Jurkat NF-kB luciferase, 16 h; inhibition, % at 4 µM; actives 27% (n = 2,700); AID 435020;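 active = inhibition reaching about 45% at 4 µM in either replicate, limit read from the data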;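 note: plate controls were PMA/ionomycin stimulated DMSO wells for no effect and unstimulated DMSO wells for full effect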
Starred values were filed as active, the others as inactive; / = not tested or not shown.

SMILES | 697 NFkB inh | H9c2 TAG inh | Jurkat NFkB inh | Gli-Sufu antag | aSyn 5UTR inh | Shn3 3UTR inh | Jurkat NFkB conf
COC(=O)c1ccc(OC(=O)C2CC(=O)N(c3cccc(C)c3)C2)cc1 (stereo not drawn) | 4 | / | -5 | 1 | 9 | -11 | /
Cc1cc(NC(=O)c2cc3cccc([N+](=O)[O-])c3[nH]2)ccc1F | -107 | 35 | -155 | -73 | -93 | -113 | -81
O=C(CCc1c[nH]c2ccccc12)OCc1cccc(C(F)(F)F)c1 | -19 | 3 | 51* | 4 | -11 | -3 | 17
COc1cc(/C=C2/SC(=Nc3ccc(O)cc3)NC2=O)ccc1O | -83 | 59* | 59* | -22 | -23 | 0 | 39
O=C(N/N=C\c1c(O)ccc2ccccc12)c1ccc(S(=O)(=O)N2CCCCC2)cc1 | -21 | / | 55* | 85* | 114* | 89* | 73*
CC1(C(=O)Nc2ccccc2)Cc2c(-c3ccc4c(c3)OCO4)ccnc2O1 (stereo not drawn) | / | -6 | / | / | / | -51 | /
O=C(N/N=C/c1ccc(-c2ccccc2Cl)o1)c1ccccc1 | -57 | 17 | -23 | -42 | -20 | -58 | /
COc1ccc(OCc2cc(/C=N\NC(=O)c3ccccc3)ccc2OC)cc1 | -25 | 2 | 54* | -2 | -53 | -14 | 18
NC(=O)c1c(NC(=O)c2cc3ccccc3o2)sc2c1CCC2 | -173 | 8 | -163 | -92 | -31 | / | -43
COc1cccc(CN(C)C(=O)c2ccc(OCC(=O)Nc3cccc(C(F)(F)F)c3)c(OC)c2)c1 | -35 | -1 | 56* | 11 | 34 | 86* | 62*
O=C(Nc1ccccc1)N1CCC(c2nc(-c3ccc(S(=O)(=O)N4CCOCC4)cc3)no2)CC1 | -82 | / | 53* | 5 | -13 | 44 | 19
O=C(Nc1ccc(Br)cc1F)c1ccc2c(c1)OCCO2 | -212 | / | -161 | -175 | 45 | -36 | -92
CN(C)NC(=O)c1ccc([N+](=O)[O-])s1 | 3 | 3 | 1 | 12 | 8 | 6 | /
CCc1ccc(CCC(=O)Nc2sc3c(c2C#N)CCCC3)o1 | 1 | / | 56* | -2 | 15 | 10 | 25
O=C1C(NS(=O)(=O)c2ccccc2)=C(N2CCN(c3ccc(F)cc3)CC2)C(=O)c2ccccc21 | -2 | 28 | -16 | -1 | 11 | -5 | /
CCOc1ccccc1CNC(=O)c1cc2occc2n1C | 0 | -29 | 12 | -4 | 26 | 10 | /
COc1ccc(NC(=O)c2csc3c2CCCCC3)c(OC)c1 | 8 | / | -8 | 39 | -12 | -9 | /
Cc1ccc(Nc2nc(N)c3ccccc3n2)cc1C | -248 | -7 | -166 | -3 | 46 | 32 | -120
Cc1oc(C(C)(C)C)c(CN2CCCC2)c1C(=O)O | -6 | -27 | 11 | 5 | 13 | -7 | /
Cn1c(/C=N/Nc2nc3ccccc3[nH]2)nc2ccccc21 | -239 | / | -171 | -64 | -188 | -90 | -105
COc1ccc(C(=O)OCC(=O)C(C)(C)C)cc1S(=O)(=O)N(C)CCc1cccnc1 | -4 | / | -11 | -8 | 14 | -5 | /
CC(=NNC(=O)c1ccncc1)c1cccc(Cl)c1 | / | -11 | / | -11 | / | 3 | /
Cc1ccc(-c2cc(C(=O)N3CCCCCC3)no2)cc1 | -229 | / | -182 | -67 | -30 | -27 | -115
CCOC(=O)c1sc(NC(=O)c2ccccc2)cc1C | -119 | 1 | -163 | -80 | -181 | -23 | -91
C/C(=N\NC(=O)c1cccc2ccccc12)c1ccccn1 | -30 | 19 | 95* | 80* | 60 | 90* | 18
SMILES | 697 NFkB inh | H9c2 TAG inh | Jurkat NFkB inh | Gli-Sufu antag | aSyn 5UTR inh | Shn3 3UTR inh | Jurkat NFkB conf
Cc1ccc(C(=O)Nc2ncc(Cc3ccc(SC(F)F)cc3)s2)cc1 | -78 | / | 64* | 37 | -163 | -31 | 48*
CC(C)(C)C1CCc2c(sc(NC(=O)C3CC=CCC3C(=O)O)c2C#N)C1 (stereo not drawn) | 27 | 1 | -3 | -6 | -21 | -29 | /
Clc1ccc(/C=N/N2CCN(Cc3ccccc3Cl)CC2)cc1 | -6 | / | 5 | 6 | 5 | 15 | /
C/C(CC(=O)NC1CCCC1)=N\NC(=O)Cc1csc(N)n1 | 19 | / | 2 | -1 | 6 | -2 | /
CCc1ccc(Nc2nnc(SCC(=O)Nc3cccc(S(=O)(=O)NC4=NCCCCC4)c3)s2)cc1 | -65 | / | -60 | -15 | -147 | -23 | /
Cc1cc(Sc2ccc([N+](=O)[O-])cn2)ccc1Br | 14 | 3 | 62* | 5 | -8 | 81 | 25
COc1ccc(NC(=O)C/C(C)=N/NC(=O)c2cnccn2)c(OC)c1 | -3 | / | -16 | 30 | 10 | -22 | /
C/C(=N\NC(=O)c1cc(-c2cccs2)nc2ccccc12)c1ccccn1 | 25 | / | 55* | 93* | 79* | 94* | 14
Cc1cc(N/C=C/C(=O)c2cccs2)ccc1F | -125 | 2 | -111 | -94 | -250 | -66 | /
CCOC(=O)C1CCCN(C(=O)c2cc3c(-c4cccc(OC)c4)nn(C)c3s2)C1 (stereo not drawn) | -15 | -24 | 55* | -3 | -19 | 13 | 11
Cc1ccc2c(c1)Sc1c(ccc3ccccc13)N2 | -219 | 38 | -171 | -92 | -6 | / | -28
COC(=O)C1C(=O)c2c([nH]c(C(=O)OC3CCCC3)c2C)CC1C (stereo not drawn) | -208 | 17 | -178 | -79 | -131 | -67 | -91
CN1C(=O)[C@H]2[C@@H](C3CC3)N3C(=O)CN(Cc4ccccn4)C(=O)[C@@]3(Cc3ccccc3)[C@H]2C1=O | -2 | 1 | 6 | -3 | -19 | -3 | /
COC(=O)c1c(-c2ccc(F)cc2)csc1NC(=O)C1CCCO1 (stereo not drawn) | -75 | -36 | -22 | -17 | -85 | 3 | /
CN(C)S(=O)(=O)c1ccc(C(=O)NCc2nnc(SCC(=O)N3CCCCCC3)o2)cc1 | -3 | 2 | 2 | -4 | -6 | 1 | /
O=C(NN=Cc1c(O)ccc2ccccc12)c1ccc2c(c1)OCO2 | -16 | 8 | 67* | 29 | / | 89* | 82*
O=C(/C=C/c1ccco1)Nc1ccc2c(c1)OCCO2 | -208 | -1 | -160 | -132 | / | -4 | -58
CCOc1ccccc1N1CCN(CC(O)COc2ccc3c(C)cc(=O)oc3c2)CC1 (stereo not drawn) | -24 | / | -4 | 11 | 3 | 11 | /
CCC(C)NCCOCCOc1ccc(Cl)c(C)c1C (stereo not drawn) | -14 | 13 | 4 | 17 | -12 | -11 | /
CC(=O)NC(c1cccc(F)c1)c1nc(-c2ccc(N(C)C)cc2)cs1 (stereo not drawn) | / | 2 | / | / | / | -3 | /
CN1OC[C@@H]2CN(C(=O)C(C)(C)C)[C@H](c3cccc(N4CCOCC4)c3)C[C@@H]21 | / | 8 | / | 1 | / | -1 | /
O=[N+]([O-])c1ccc(Sc2ccc(F)cc2)nc1 | 19 | 4 | 10 | -2 | -15 | 11 | /
CC(C)(C)c1ccc(/C=N/NC(=O)c2ccccn2)cc1 | -215 | 11 | -249 | -1 | -36 | 0 | -118
COc1cc(-c2noc(C)c2C#Cc2ccccn2)cc(OC)c1OC | -26 | 70* | 60* | 24 | 86* | 10 | 37
CCOc1ccc2c(c1)C(C)=CC(C)(C)N2S(=O)(=O)c1ccc(NC(C)=O)cc1 | -156 | / | 56* | 65* | 70* | -22 | 58*
Cc1ccc(/C=N/n2c(-c3cccc(Cl)c3)n[nH]c2=S)o1 | -42 | 3 | -2 | 1 | -8 | 6 | /
COc1ccc(-c2csc(Nc3ccc(C)cn3)n2)cc1OC | -8 | -12 | -15 | -28 | -120 | -44 | /
